Compounds with a hit are over-represented: about 2.4% of the library has one in this group of screens.
PLC-beta3 inh = PLC-beta3 (human) inhibition, primary screen; Q01970; Purified PLC-beta3, fluorogenic substrate, fluorescence; inhibition, % at 12.2 µM; 370,000 compounds, 0.18% hits; AID 720704; in the data active means inhibition above about 11%;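 further: 0% = median of compound wells on plate and 100% = full blocker control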
UHRF1 MBD2 ctr = blocks human UHRF1 binding to methylated DNA | Q96T88 | UHRF1 binding to methylated oligo, TR-FRET | inhibition, % at 4.4 µM | 370,000 compounds, 0.75% hits; in the data active means inhibition above about 21%;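 further: UHRF1 SRA domain binding a hemimethylated CpG hairpin DNA probe; 0% = median of test compound wells and 100% = reference inhibitor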
MBD2 inh = inhibitors of human MBD2 binding to methylated oligonucleotide; TR-FRET; inhibition, % at 4.4 µM; 370,000 compounds, 0.31% hits; in the data active means inhibition above about 13%
PLCg1 inh = PLC-gamma1 (human) inhibition, primary screen; 370,000 compounds, 0.84% hits; P19174; inhibition, % at 12.2 µM; AID 720700; purified PLC-gamma1, fluorogenic substrate, fluorescence; in the data active means inhibition above about 9.5%
LEDGF integ inh = blocks HIV-1 LEDGF/p75-dependent DNA integration; inhibition, % at 3.7 µM; TR-FRET IN-LEDGF/p75 DNA integration, Eu/Cy5; 370,000 compounds, 0.64% hits; AID 743269;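 active means inhibition above the screen-wide mean plus 3 SD, cut at about 13% in these data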;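 further: signal is the Cy5 over europium emission ratio at 671 and 618 nm; 0% = plate median of compound wells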
IN multimer act = activates HIV-1 integrase multimerization in LEDGF counter-screen; activation, % at 7.7 µM; shares compounds with LEDGF integ inh; TR-FRET HIV-1 integrase multimerization, biochemical; 2,000 compounds, 17% hits; in the data active means activation above about 8.9%
TR-FRET interf = counter-screen for LEDGF/p75 integration inhibitors: TR-FRET optical interference. 2,000 tested, under 10 active. shares compounds with LEDGF integ inh. AID 1053135. inhibition, % at 7.7 µM. TR-FRET optical interference counterscreen, HIV-1 IN multimerization;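 active means inhibition above the mean over all tested compounds plus 3 SD, which no compound reached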;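 further: 0% = integrase with antibodies and DMSO and 100% = antibodies without integrase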
IN-LEDGF confirm = confirmation of HIV-1 LEDGF/p75-dependent integration inhibitors | shares compounds with LEDGF integ inh | inhibition, % at 3.7 µM | AID 1053136 | 2,000 compounds, 36% hits | TR-FRET LEDGF/p75-dependent HIV-1 integration, biochemical; in the data active means inhibition above about 14%
An asterisk follows results filed as active; . = no result given.

SMILES | PLC-beta3 inh | UHRF1 MBD2 ctr | MBD2 inh | PLCg1 inh | LEDGF integ inh | IN multimer act | TR-FRET interf | IN-LEDGF confirm
CCC[C@H](N[C@@H](C)C(=O)N1[C@H](C(=O)O)C[C@@H]2CCCC[C@@H]21)C(=O)OCC | 3 | 1 | 4 | 3 | 0 | . | . | .
COc1cccc(/C=N/Nc2nnc(C)n2N)c1OCc1ccccc1Cl | 5 | 4 | -5 | 4 | 41* | 1 | -3 | -3
COc1ccc(-c2cc(C(=O)Nc3ccc(S(=O)(=O)Nc4ncccn4)cc3)c3ccccc3n2)cc1 | -67 | 1 | 3 | -39 | -1 | . | . | .
COC[C@H]1CCCN1c1ccc2c(c1)O[C@H](C)CCN(C1CC1)S2(=O)=O | 1 | -3 | 2 | -1 | 0 | . | . | .
CCNC(=O)COc1ccc(CC)cc1 | 7 | 2 | -6 | 5 | -2 | . | . | .
Cn1cnnc1SCC(=O)c1cc2ccccc2o1 | -4 | 2 | 4 | 0 | 2 | . | . | .
CC(=O)Nc1ccc(C(/C=C/c2ccccc2)Cc2ccccc2)cc1 (stereo not drawn) | -6 | -1 | 0 | -4 | -3 | . | . | .
Cc1cccnc1NC(=O)C1CCN(S(=O)(=O)c2c(C)noc2/C=C/c2ccco2)CC1 | -9 | -2 | 1 | -7 | 24* | 0 | -2 | -11
COC(=O)C1=CC(=O)C=C(OC)[C@@]12Oc1cc(C)cc(OC)c1C2=O | -6 | 0 | 4 | -6 | 0 | . | . | .
COc1ccc(OC)c(/C=C/c2ccnc3ccccc23)c1 | -392 | 4 | -3 | -303 | 25* | 1 | -4 | -10
CC[C@@H](C)CN1C(=O)N[C@@H](c2ccccc2)C(C(C)=O)=C1C | -12 | 10 | -6 | -10 | 18* | 1 | -4 | 19*
CCN(CC)c1ccc(N=Nc2nn(C)c(C)c2[N+](=O)[O-])cc1 | 4 | -14 | -20 | 9 | -4 | . | . | .
Cc1ccccc1NC(=S)NNC(=O)c1csc2c1CCC(C)C2 (stereo not drawn) | 1 | -2 | -2 | 0 | 51* | 0 | -2 | 0
COc1ccc(-c2cc(C(=O)N(C3CCCCC3)C3CCCCC3)no2)cc1 | -2 | -1 | 5 | 0 | -3 | . | . | .
CNc1c(C(=O)O)ccc2c1C(=O)c1ccccc1C2=O | 0 | -23 | -14 | -1 | -2 | . | . | .
Cc1ccc(-n2c(SCC(=O)N/N=C/c3ccccc3OCC(=O)O)nc3ccccc3c2=O)cc1 | -11 | -2 | -2 | 0 | 68* | 0 | -1 | 3
Cc1ccc(S(=O)(=O)/N=C(/Nc2cccc(O)c2)c2ccccc2)cc1 | -5 | -2 | 1 | -1 | 37* | 2 | -10 | 2
CCN1CCCCC(NC(=O)COCc2ccccc2)C1=O (stereo not drawn) | 1 | -3 | -1 | 2 | 1 | . | . | .
COc1ccc(NC(=S)N2CCC(NC(=O)c3ccc(OC)cc3)CC2)cc1 | -4 | -2 | 1 | 1 | 27* | -1 | 7 | 0
NCC1C2CCC(O2)C1CO (stereo not drawn) | 1 | -2 | 4 | -2 | 56* | 0 | 0 | -2
C=CCCC[C@H]1OC(=O)[C@H](C)NC(=O)[C@H](C(C)C)NC(=O)[C@@H]2CCCN2C(=O)[C@H](Cc2ccccc2)OC(=O)[C@@H](C(C)C)N(C)C(=O)[C@H](C(C)C)NC(=O)C1(C)C | -4 | 18 | 11 | 7 | 16* | 0 | -1 | -8
Cc1ccc(Nc2ccc(NCc3ccccc3)nn2)cc1C | -3 | 7 | 2 | -1 | 47* | 2 | -8 | -4

High-throughput results deposited in PubChem by The Scripps Research Institute Molecular Screening Center.
